Coupling enz: inhibits coupling enzyme system, counter-screen for aldolase hits. coupling enzyme system counterscreen, AmpLite Red fluorescence. activity change, negative = inhibition, % at 58.2 µM, hits read low. 290,000 compounds, 0.67% hits; in the data active means activity change below about -30%
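Compounds tested against the coupling enzymes alone at 57.5 uM final; readout was AmpLite Red fluorescence (525/598 nm) after 20 min at RT.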
Tau FP inhib: tau fibrillization inhibition (FP) | P10636 | K18 P301L tau heparin fibrillization, Alexa594 FP, 6 h | Potency, µM (top dose mostly 57.7 µM), actives largely listed as inhibitors | 280,000 compounds, 0.39% hits; further: nearly all actives have a fitted effect of over 55% in size
Target sequence (P10636 561-689 P618L limits assumed): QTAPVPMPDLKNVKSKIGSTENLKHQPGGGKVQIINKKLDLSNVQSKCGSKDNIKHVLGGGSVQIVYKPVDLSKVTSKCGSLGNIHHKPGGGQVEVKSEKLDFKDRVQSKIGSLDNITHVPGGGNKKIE
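K18 P301L tau (15 uM unlabeled/0.24 uM Alexa 594-labeled, final) + compound + heparin 20 uM final; 100 mM NaOAc pH 7; 6 hr 37 C; ThT 30 uM final added, 1 hr RT; FP ex 555/em 632 nm.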
Tau fluor cs: counter-screen for tau fibril formation inhibitors. 280,000 compounds, 0.93% hits. tau K18 P301L Alexa594 fluorescence, heparin fibrillization. AID 1463. Potency, µM (highest dose often 57.7 µM); further: nearly all actives have a fitted effect of over 55% in size
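Human tau K18 P301L (15 uM unlabeled, 0.24 uM Alexa 594-labeled) in 100 mM sodium acetate pH 7 with 20 uM heparin, 6 hr at 37 C. ThT 30 uM added, 1 hr ambient; Alexa 594 FP and total fluorescence read at 555/632 nm.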
Tau fibril ThT: tau fibrillization inhibition (ThT binding) | 270,000 compounds, 2.1% hits | P10636 | recombinant tau K18 P301L (four-repeat tau fragment), heparin-induced fibrillization, ThT fluorescence | Potency, µM (top dose mostly 57.4 µM), actives largely listed as inhibitors | AID 1460; further: nearly all actives have a fitted effect of over 55% in size
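Heparin-induced (20 uM) aggregation of recombinant human K18 P301L tau, 15 uM unlabeled with 0.24 uM labeled, pH 7 acetate buffer, 6 hr at 37 C with compound. Fibrils quantified by 30 uM ThT fluorescence after 1 hr ambient incubation.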
G9a block: inhibitors of human histone lysine methyltransferase G9a | G9a H3K9 monomethylation, AlphaScreen, 2 h | Potency, µM (series often up to 102 µM), usual class: inhibitors | 350,000 compounds, 8.8% hits | AID 504332; further: nearly all actives have a fitted effect of over 75% in size
Target sequence (Q96KQ7 913-1193 limits assumed): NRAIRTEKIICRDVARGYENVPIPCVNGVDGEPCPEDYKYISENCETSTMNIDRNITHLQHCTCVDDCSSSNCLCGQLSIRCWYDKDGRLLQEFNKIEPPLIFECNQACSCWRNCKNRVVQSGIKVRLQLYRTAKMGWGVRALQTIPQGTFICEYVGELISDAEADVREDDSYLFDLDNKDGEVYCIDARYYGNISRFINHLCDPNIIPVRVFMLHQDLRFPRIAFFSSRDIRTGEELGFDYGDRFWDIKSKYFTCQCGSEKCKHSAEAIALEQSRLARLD
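Compounds were preincubated with 20 nM G9a for 15 min, after which biotinylated H3K9 peptide (500 nM) and SAM (20 uM) started a 2 h room-temperature reaction. Monomethylated product was quantified by antibody-based AlphaScreen chemiluminescence.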
Sfp PPTase inh: inhibitors of Bacillus subtilis Sfp phosphopantetheinyl transferase; Q9F4F7; Biochemical Sfp PPTase activity, qHTS; Potency, µM, most hits filed as inhibitors; 310,000 compounds, 3.5% hits;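 further: the enzyme is Sfp with the accession as filed and its product quenches rhodamine fluorescence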
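Reaction rates are the 30-min fluorescence difference (ex 525, em 598 nm) in wells containing 15 nM Sfp, 5 uM rhodamine-CoA and 12.5 uM BHQ-2-YbbR at pH 7.6 with 10 mM MgCl2.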
A number is an active result; [ ] = remark or other dose. Hits are enriched below; roughly 11% of the tested compounds scored in any of these assays. Unless noted, the call rests on the fitted dose curve; in most records, active means well fitted curve in the direction sought with a large enough effect; inconclusive means small, poorly fitted or top-dose-only effect, or another doubt; inactive means no such curve, though single readings can be large; an effect the other way counts as inactive or inconclusive.

Results for CCOC(=O)c1cc2n(c1/N=C/N(C)C)-c1ccccc1C2=O ?
Coupling enz: -35.4; Tau FP inhib: 25.1µM; Tau fluor cs: inconclusive; Tau fibril ThT: 25.1µM; G9a block: inconclusive; Sfp PPTase inh: 7.94µM

What do the screens show for `CC(C)CC(=O)Nc1ccc(C(=O)CN2CCC(C)CC2)cc1`?
Coupling enz: inactive; Tau FP inhib: inactive; Tau fluor cs: inactive; Tau fibril ThT: inactive; G9a block: 10µM; Sfp PPTase inh: inconclusive

How did CCOC(=O)c1sc(NC(=O)CCCCl)nc1C do in these assays?
Coupling enz: inactive; Tau FP inhib: inactive; Tau fluor cs: inactive; Tau fibril ThT: inactive; G9a block: 50µM; Sfp PPTase inh: inactive

Results for CCOC(=O)c1ccc(S(=O)(=O)NNC(=O)COc2ccc(C)cc2)cc1 ?
Coupling enz: inactive; Tau FP inhib: inactive; Tau fluor cs: inactive; Tau fibril ThT: inactive; G9a block: inactive; Sfp PPTase inh: inactive

Results for O=C(CC1N=C2c3ccccc3N=C(SCc3ccc(Cl)cc3)N2C1=O)NCCc1ccccc1 (stereo not drawn) ?
Tau FP inhib: inactive; Tau fluor cs: inactive; Tau fibril ThT: inconclusive; G9a block: inactive

Results for CCOc1ccc(/C=C2\SC(=S)NC2=O)cc1OC ?
Coupling enz: inactive; Tau FP inhib: inactive; Tau fluor cs: inactive; Tau fibril ThT: inconclusive; G9a block: 13µM; Sfp PPTase inh: inactive

What do the screens show for `COc1ccc(/C=C2\SC(=S)N(CCCC(=O)N3CCOCC3)C2=O)cc1OC`?
Coupling enz: inactive; G9a block: inactive; Sfp PPTase inh: inactive

How did CCOc1ccc(-n2c(C)nc(O)c2N=Nc2ccccc2)cc1 do in these assays?
Coupling enz: inactive; Tau FP inhib: inactive; Tau fluor cs: inactive; Tau fibril ThT: inactive; G9a block: 1.4µM; Sfp PPTase inh: inactive

How did CCC(CC)c1nnc(NC(=O)CCc2ccc(OC)cc2)s1 do in these assays?
Coupling enz: inactive; G9a block: inconclusive; Sfp PPTase inh: 45µM

How did CCc1cccc2c(-c3csc(=NC)n3C)c[nH]c12 do in these assays?
Coupling enz: inactive; Tau FP inhib: inactive; Tau fluor cs: inactive; Tau fibril ThT: inactive; G9a block: 50µM; Sfp PPTase inh: inactive

Results for O=C(CN1C(=O)C2(SCC(=O)N2c2ccc(F)c(F)c2)c2ccccc21)Nc1cccc(Cl)c1 (stereo not drawn) ?
Tau FP inhib: inconclusive; Tau fluor cs: inconclusive; Tau fibril ThT: inactive; G9a block: inconclusive

How did COc1ccc(Nc2nnc(SCC(=O)N3CCCC3)s2)cc1 do in these assays?
Coupling enz: inactive; Tau FP inhib: inactive; Tau fluor cs: inactive; Tau fibril ThT: inactive; G9a block: 35µM; Sfp PPTase inh: inactive

What do the screens show for `CC1CCCCN1C(=O)Cn1cc(C=O)c2ccccc21` (stereo not drawn)?
Coupling enz: inactive; Tau FP inhib: inactive; Tau fluor cs: inactive; Tau fibril ThT: inactive; G9a block: inactive; Sfp PPTase inh: inactive

Results for CCn1c(=S)[nH]c2cc(Cl)ccc21 ?
Coupling enz: inactive; Tau FP inhib: inactive; Tau fluor cs: inactive; Sfp PPTase inh: inactive

What do the screens show for `CC(=O)c1cccc(NC(c2ccc(F)cc2)c2nnc(-c3ccccc3)o2)c1` (stereo not drawn)?
Tau FP inhib: inactive; Tau fluor cs: inactive; Tau fibril ThT: inactive; G9a block: inactive

How did CCn1c(CCNC(=O)c2ccc(Cl)cc2Cl)n[nH]c1=S do in these assays?
Coupling enz: inactive; Tau FP inhib: inactive; Tau fluor cs: inactive; Tau fibril ThT: inactive; G9a block: 40µM; Sfp PPTase inh: inactive

How did COc1ncc2nc(C)c(=O)n(-c3ccccc3)c2n1 do in these assays?
Coupling enz: inactive; G9a block: inactive[0.501 µM]; Sfp PPTase inh: inactive

What do the screens show for `COc1cccc(NS(=O)(=O)c2ccc3[nH]c4c(c3c2)CCCCCC4)c1`?
Tau FP inhib: inactive; Tau fluor cs: 7.1µM[quencher]; Tau fibril ThT: inactive; G9a block: inconclusive

How did Cc1cccc(N2CCN(C(=O)c3csc4ccccc34)CC2C)c1 (stereo not drawn) do in these assays?
Coupling enz: inactive; Tau FP inhib: inactive; Tau fluor cs: inactive; Tau fibril ThT: inactive; G9a block: 50µM; Sfp PPTase inh: inactive

Results for COc1ccc(NCc2cc3cc4c(cc3n(CC(=O)Nc3ccc(F)cc3F)c2=O)OCO4)cc1 ?
Tau FP inhib: inactive; Tau fluor cs: inconclusive; Tau fibril ThT: inactive; G9a block: inconclusive

Results for COC(=O)Cc1c(C)c2cc3c(c(C)c2oc1=O)OCN(CCc1ccc(F)cc1)C3 ?
Tau FP inhib: inactive; Tau fluor cs: inactive; Tau fibril ThT: inactive; G9a block: inactive

What do the screens show for `COc1ccc(C2=NO[C@@](CC(=O)O)(C(=O)Nc3ccc4c(c3)OCCO4)C2)cc1`?
Coupling enz: inactive; G9a block: inactive; Sfp PPTase inh: inactive

Results for COC(=O)C1=C[C@@H](C(=O)OC)C2C3=C(C(=O)[C@]2(C)NC(=O)c2ccccc2)[C@H](C)n2c(=O)n(-c4ccccc4)c(=O)n2[C@@H]3C1 (stereo partly drawn) ?
Coupling enz: inactive; Sfp PPTase inh: inactive

What do the screens show for `COc1ccc(C(=O)NCC(c2cccnc2)N2CCN(c3ccc(F)cc3)CC2)cc1` (stereo not drawn)?
Tau FP inhib: inactive; Tau fluor cs: inactive; Tau fibril ThT: inconclusive; G9a block: inactive

What do the screens show for `CC1CCN(C(=O)Cn2cc(SCC(=O)Nc3ccccc3C(F)(F)F)c3ccccc32)CC1`?
Tau FP inhib: inactive; Tau fluor cs: inactive; Tau fibril ThT: inactive; G9a block: inactive

Results for COc1ccc(CN(C)C(=O)/C=C/c2ccc(S(=O)(=O)N3CCCCCC3)cc2)cc1 ?
G9a block: inactive[12.7 µM]

What do the screens show for `CN(C)CCCN(C(=O)c1ccc([N+](=O)[O-])s1)c1nc2cc3c(cc2s1)OCCO3`?
Coupling enz: inactive; G9a block: 44.7µM; Sfp PPTase inh: inactive

How did Cn1c(-c2ccccc2)cnc1NCc1cc2c(cc1[N+](=O)[O-])OCO2 do in these assays?
Coupling enz: inactive; Tau FP inhib: inactive; Tau fluor cs: inactive; Tau fibril ThT: inactive; G9a block: 10µM; Sfp PPTase inh: 56µM

Results for CC(C)(C)C(=O)Nc1nnc(SCC(=O)Nc2nccs2)s1 ?
Coupling enz: inactive; G9a block: inactive; Sfp PPTase inh: inactive

How did O=c1oc(-c2ccc(Br)cc2)nc2ccccc12 do in these assays?
Coupling enz: inactive; G9a block: inactive; Sfp PPTase inh: inactive

What do the screens show for `N=C1C=CC=C2C1=NC1(CCCCC1)N2O`?
Coupling enz: -48; Tau FP inhib: inconclusive; Tau fluor cs: inactive; Tau fibril ThT: 25µM; G9a block: inconclusive; Sfp PPTase inh: 8.9µM

What do the screens show for `CCOc1ccc(CN2CCNC(=O)C2CC(=O)NC2CCCCCC2)cc1` (stereo not drawn)?
Coupling enz: inactive; G9a block: 40µM; Sfp PPTase inh: inactive

What do the screens show for `O=C(C1CCC(Cn2c(=O)c3sccc3n(Cc3ccccc3F)c2=O)CC1)N1CCOCC1` (stereo not drawn)?
Tau FP inhib: inactive; Tau fluor cs: inactive; Tau fibril ThT: inactive; G9a block: inactive

Screens: PubChem BioAssay, National Center for Advancing Translational Sciences (NCATS)
